Inconclusive results are not listed. Active and inactive are the calls of the source. Calls follow the shape of the dose curve; as a rule, active = well fitted curve in the direction sought with a large enough effect; inconclusive = small, poorly fitted or top-dose-only effect, or another doubt; inactive = no such curve, though single readings can be large; an effect the other way counts as inactive or inconclusive.
Assays:
[1] = biological target: Cellular tumor antigen p53 (Homo sapiens) (UniProt P04637); assay: Primary qHTS for small molecule compounds that upregulate eGFP-tagged delta133p53alpha (in N-terminal) cells. (AID 2060322); conditions: NCI-H358 eGFP-delta133p53alpha fluorescence, 24 h; activation: stronger effect = higher value;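 also: cells pre-induced with doxycycline then dosed without doxycycline; series mostly up to about 56 µM; 0% = DMSO vehicle and 100% = reference activator; nearly all actives have a fitted effect of over 75% in size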
How it was run: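 NCI-H358 cells pre-induced 24 h with 10 ng/ml doxycycline for eGFP-delta133p53alpha, plated dox-free and exposed 24 h at 37C to titrated compounds. Fixed, Hoechst-stained; gated GFP peak intensity by laser scanning cytometry, normalized to DMSO (0%) and 57.5 uM 5-azacytidine (100%).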

[2] = biological target: Aldehyde dehydrogenase, mitochondrial (Homo sapiens) (UniProt P05091); assay: qHTS for Inhibitors of the Aldehyde Dehydrogenase Family (ALDH2) Primary screen (AID 2061308);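 also: plate controls were vehicle for no effect and reference inhibitor for full effect; nearly all actives have a fitted effect of over 55% in size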
[3] = biological target: Retinaldehyde dehydrogenase 3 (Homo sapiens) (UniProt P47895); assay: qHTS for Inhibitors of the Aldehyde Dehydrogenase Family (ALDH1A3) Primary screen (AID 2061315);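 also: plate controls were DMSO vehicle for no effect and reference inhibitor for full effect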

Cellular tumor antigen p53 (Homo sapiens), sequence (P04637 whole entry, looked up): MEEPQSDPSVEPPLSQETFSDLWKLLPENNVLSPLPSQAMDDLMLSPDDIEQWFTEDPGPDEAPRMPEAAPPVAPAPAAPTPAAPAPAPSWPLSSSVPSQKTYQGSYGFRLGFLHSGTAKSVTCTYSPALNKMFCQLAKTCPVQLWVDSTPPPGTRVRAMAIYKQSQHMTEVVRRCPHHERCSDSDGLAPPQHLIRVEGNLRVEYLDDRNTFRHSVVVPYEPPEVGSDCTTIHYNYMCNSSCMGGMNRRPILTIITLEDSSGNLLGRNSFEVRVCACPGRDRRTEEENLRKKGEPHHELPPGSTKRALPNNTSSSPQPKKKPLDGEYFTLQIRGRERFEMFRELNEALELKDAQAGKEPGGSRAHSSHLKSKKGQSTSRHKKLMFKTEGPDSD

CC(=O)OC1C(O)C2C(C)C3=CC(=O)OC3(O)CC2C2(C)CCCC(C)(CO)C12 (configuration not stated)
inactive: activation [1] 9.16% | Potency [2] | Potency [3]

C=C1CC23CC1CCC2C12OC(=O)C(C)(C(O)CC1O)C2C3C(=O)O (configuration not stated)
inactive: activation [1] -7.14% | Potency [2] | Potency [3]

CC(=O)OC/C(=C/C(=O)O)CC[C@@H]1C(C)=CC(=O)[C@@H]2C(C)(C)CCC[C@@]12C
inactive: activation [1] -23.7% | Potency [2] | Potency [3]

C=C1CCC[C@]2(C)CC/C(=C(/CO)C(=O)OC)C[C@@H]12
inactive: activation [1] 18.8% | Potency [2] | Potency [3]

CCC(C)/C=C(C)/C=C/C1=CC2=C(Cl)C(=O)C(C)(OC(C)=O)C(=O)C2=CN1C(CCCN=C(N)N)C(=O)O (configuration not stated)
inactive: activation [1] 16% | Potency [2] | Potency [3]

O=S(=O)(NC1CCNCC1)c1cc(S(=O)(=O)c2ccccc2)ccc1C(F)(F)F
inactive: activation [1] 5.25% | Potency [2] | Potency [3]

CC(=O)OC1C(O)CC2(C)C(CCC(C)C23Cc2c(O)cc(CO)c(C=O)c2O3)C1(C)C (configuration not stated)
inactive: activation [1] 6.87% | Potency [2] | Potency [3]

CC(C)C(C#N)O[C@@H]1O[C@H](CO[C@@H]2O[C@@H](C)[C@H](O)[C@@H](O)[C@H]2O)[C@@H](O)[C@H](O)[C@H]1O (some centres not stated)
inactive: activation [1] -3.82% | Potency [2] | Potency [3]

N#C[C@@H]1C[C@H](F)CN1C(=O)CNC1[C@H]2CN(C(=O)c3ccc(F)cc3)C[C@@H]12 (some centres not stated)
inactive: activation [1] -1% | Potency [2] | Potency [3]

O=C(CO)[C@@H](O)[C@H](O[C@@H]1O[C@H](CO)[C@H](O)[C@H](O)[C@H]1O)[C@H](O)CO
inactive: activation [1] 28.3% | Potency [2] | Potency [3]

CC1C/C=C/C=C\CCCCC(O)C/C=C/C(=O)O1 (configuration not stated)
inactive: activation [1] -17.9% | Potency [2] | Potency [3]

CN1C(=O)c2ccccc2NC(=O)[C@]12O[C@@H]2c1cccc(O)c1
inactive: activation [1] -1.53% | Potency [2] | Potency [3]

CC1(CO)CC[C@]2(C(=O)O[C@@H]3O[C@H](CO)[C@@H](O)[C@H](O)[C@H]3O)CC[C@]3(C)C(=CCC4[C@@]5(C)C[C@H](O)[C@H](O[C@@H]6OC[C@@H](O)[C@H](O)[C@H]6O)[C@@](C)(CO)C5CC[C@]43C)C2C1 (some centres not stated)
inactive: activation [1] -16% | Potency [2] | Potency [3]

C[C@@H]1O[C@@H](O[C@H]2[C@H](O[C@H]3[C@H](O)[C@@H](C(=O)O)O[C@@H](O[C@H]4CC[C@@]5(C)C(CC[C@]6(C)C5CC[C@]57OC[C@@]8(CCC(C)(C)CC85)[C@H](O)C[C@]76C)C4(C)C)[C@@H]3O[C@@H]3O[C@H](CO)[C@@H](O[C@@H]4OC[C@@H](O)[C@H](O)[C@H]4O)[C@H](O)[C@H]3O)O[C@H](CO)[C@H](O)[C@@H]2O)[C@H](O)[C@H](O)[C@H]1O (some centres not stated)
inactive: activation [1] -6.87% | activity change, negative = inhibition [2] 5.88% [at 11.2 µM] | activity change, negative = inhibition [3] -5.39% [at 11.2 µM]

CCN(CCN(C)C)C(=O)CNCc1cc(C(N)=O)ccn1
inactive: activation [1] -3.67% | Potency [2] | Potency [3]

CC(C)=CCCC1(C)C=Cc2c(c(C)cc3c2[nH]c2ccccc23)O1 (configuration not stated)
inactive: activation [1] 2.29% | Potency [2] | Potency [3]

COC(=O)C1=CO[C@@H](O)C2C(CO)=CCC12 (some centres not stated)
inactive: activation [1] 23% | Potency [2] | Potency [3]

CC1=C(C)C(=O)OC(C(C)(O)C2CCC3C4CC=C5CC(OC6OC(COC7OC(CO)C(O)C(O)C7O)C(O)C(O)C6O)CC(O)C5(C)C4CCC32C)C1 (configuration not stated)
inactive: activation [1] -6.87% | Potency [2] | Potency [3]

CC(=O)c1c(C)cc(O)cc1O[C@@H]1O[C@H](CO)[C@@H](O)[C@H](O)[C@H]1O
inactive: activation [1] -17.6% | Potency [2] | Potency [3]

Source: PubChem BioAssay (NCATS)
